The results in this text go back to PubChem BioAssay (NCI).

The nature of experiment [1]: NCI Yeast Anticancer Drug Screen. Data for the rad50 strain (AID 155).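 Note: 0% = growth of vehicle-only cultures of the same strain.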 Conditions: S. cerevisiae rad50 strain growth inhibition, active compounds read high. In short, it runs like this:
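DNA repair mutant yeast, compound exposure, growth read-out; inhibition is taken relative to vehicle.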

Experiment [2] in a line: NCI Yeast Anticancer Drug Screen. Data for the mec2-1 strain (AID 157). The settings on record: S. cerevisiae mec2-1 strain, active compounds read high. In short, it runs like this: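 Cells of the genetically defined mec2-1 yeast strain are incubated with test compound. Inhibition of growth is calculated against vehicle-treated controls.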
The nature of experiment [3]: NCI Yeast Anticancer Drug Screen. Data for the sgs1 mgt1 strain (AID 161).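 Note: 0% = growth of cultures given vehicle only.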 Conditions: S. cerevisiae sgs1 mgt1 strain, active compounds read high. Summed up:
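Mutant yeast exposed to compound; growth scored against vehicle-only wells.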

Experiment [4] can be described thus: NCI Yeast Anticancer Drug Screen. Data for the cln2 rad14 strain (AID 165).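 Note: 0% = growth equal to vehicle treated cultures.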 Conditions: S. cerevisiae cln2 rad14 strain, active compounds read high. Summed up:
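The screen exposed genetically defined yeast (cln2 rad14) to test compounds and scored growth inhibition relative to vehicle-treated controls.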

Experiment [5] in a line: NCI Yeast Anticancer Drug Screen. Data for the bub3 strain (AID 167). Conditions: S. cerevisiae bub3 mutant strain, active compounds read high. In short, it runs like this:
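In this screen, a yeast mutant lacking normal mitotic checkpoint function is challenged with compound. Relative growth versus vehicle gives the inhibition value.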

The nature of experiment [6]: NCI Yeast Anticancer Drug Screen. Data for the mlh1 rad18 strain (AID 175). Conditions: S. cerevisiae mlh1 rad18 strain growth inhibition, active compounds read high. Summed up:
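Compound-treated yeast growth, normalised to vehicle controls. Strain bears defined DNA repair mutations.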

Setting [7] is: at 5.0 µM (retest, dose inferred, filed as 0.5).
Where [8] appears, read: at 50.0 µM (retest, dose inferred, filed as 5.0).

The structures appear in SMILES notation. The panel holds about 79,000 compounds, 15% with a hit somewhere; the sample as a whole holds those more often. Values without a mark were called inactive. Calls of active or inactive are those of the source. Cut-off read from the data, not from the text of the source: active = growth inhibition above about 70%; inactive = the rest.

Regarding `Cn1cnc([N+](=O)[O-])c1S`, the growth inhibition in experiment [1] (setting [7]) is 2%; in experiment [1] (setting [8]), 1%; in experiment [1] (at 50.0 µM), -4.8%; in experiment [2] (setting [7]), -2%; in experiment [2] (setting [8]) it was 9%; in experiment [2] (at 50.0 µM), 16.2%. Further, the growth inhibition in experiment [3] (setting [7]) is 0%; in experiment [3] (setting [8]), -2%; in experiment [3] (at 50.0 µM) it was 8.45%; in experiment [4] (setting [7]), -5%; in experiment [4] (setting [8]), 13%; in experiment [4] (at 50.0 µM), 44%. The growth inhibition in experiment [5] (setting [7]) was 0%; in experiment [5] (setting [8]), 3%; in experiment [5] (at 50.0 µM), -0.8%; in experiment [6] (setting [7]), 1%; in experiment [6] (setting [8]), 9%; in experiment [6] (at 50.0 µM), 21.6%.

Turning to `O=C(N/C(=C\c1nc2ccccc2s1)c1ccccc1O)c1ccccc1`, the growth inhibition in experiment [1] (setting [7]) was -10%; in experiment [1] (setting [8]) it was 68%; in experiment [1] (at 50.0 µM) it was 29.8%; in experiment [2] (setting [7]) it was 7%; in experiment [2] (setting [8]), 30%; in experiment [2] (at 50.0 µM) it was 12.3%. The growth inhibition was -16% in experiment [3] (setting [7]); 31% in experiment [3] (setting [8]); 38.5% in experiment [3] (at 50.0 µM); 2% in experiment [4] (setting [7]); 41% in experiment [4] (setting [8]); 17.2% in experiment [4] (at 50.0 µM). Moreover, the growth inhibition in experiment [5] (setting [7]) is -5%; in experiment [5] (setting [8]) it was 75% (active); in experiment [5] (at 50.0 µM) it was 32.4%; in experiment [6] (setting [7]), 19%; in experiment [6] (setting [8]) it was 37%; in experiment [6] (at 50.0 µM) it was 32%.

For the compound `CCOc1ccc2nc([NH-])sc2c1.CCOc1ccc2nc([NH-])sc2c1.[Cl][Pt+2][Cl]`, the growth inhibition was -1% in experiment [1] (setting [7]); -1% in experiment [1] (setting [8]); 26.4% in experiment [1] (at 50.0 µM); -1% in experiment [2] (setting [7]); 4% in experiment [2] (setting [8]); 35.5% in experiment [2] (at 50.0 µM). Also, the growth inhibition was -1% in experiment [3] (setting [7]); 15% in experiment [3] (setting [8]); 47.8% in experiment [3] (at 50.0 µM); -2% in experiment [4] (setting [7]); -7% in experiment [4] (setting [8]); 17.9% in experiment [4] (at 50.0 µM). In addition, the growth inhibition was -2% in experiment [5] (setting [7]); -6% in experiment [5] (setting [8]); -4.85% in experiment [5] (at 50.0 µM); -2% in experiment [6] (setting [7]); 3% in experiment [6] (setting [8]); 62.1% in experiment [6] (at 50.0 µM).

With `CC1(C)OC(C(COC(=O)c2ccc([N+](=O)[O-])cc2)OS(=O)(=O)c2ccc([N+](=O)[O-])cc2)C(C(SCc2ccccc2)SCc2ccccc2)O1` (configuration not stated), the growth inhibition in experiment [1] (setting [7]) is 12%; in experiment [1] (setting [8]) it was 97% (active); in experiment [1] (at 50.0 µM) it was 43.6%; in experiment [2] (setting [7]) it was 1%; in experiment [2] (setting [8]) it was 99% (active); in experiment [2] (at 50.0 µM) it was 33.5%. For the same compound, the growth inhibition in experiment [3] (setting [7]) is 4%; in experiment [3] (setting [8]) it was 98% (active); in experiment [3] (at 50.0 µM) it was 46.6%; in experiment [4] (setting [7]) it was -9%; in experiment [4] (setting [8]), 92% (active); in experiment [4] (at 50.0 µM) it was 7.75%. The growth inhibition in experiment [5] (setting [7]) is -2%; in experiment [5] (setting [8]), 99% (active); in experiment [5] (at 50.0 µM), 15.3%; in experiment [6] (setting [7]) it was 8%; in experiment [6] (setting [8]), 98% (active); in experiment [6] (at 50.0 µM), 67%.

For `C=C1CC2(OC1=O)C(=O)N(C)c1ccccc12` (configuration not stated), the growth inhibition was -118% in experiment [1] (setting [7]); 63% in experiment [1] (setting [8]); 84.5% (active) in experiment [1] (at 50.0 µM); -31% in experiment [2] (setting [7]); 52% in experiment [2] (setting [8]); 87.5% (active) in experiment [2] (at 50.0 µM). The growth inhibition is -38% in experiment [3] (setting [7]); 67% in experiment [3] (setting [8]); 82.6% (active) in experiment [3] (at 50.0 µM); -49% in experiment [4] (setting [7]); 22% in experiment [4] (setting [8]); 15% in experiment [4] (at 50.0 µM). Further, the growth inhibition in experiment [5] (setting [7]) was -47%; in experiment [5] (setting [8]), 73% (active); in experiment [5] (at 50.0 µM), 88.2% (active); in experiment [6] (setting [7]), -111%; in experiment [6] (setting [8]), 71% (active); in experiment [6] (at 50.0 µM), 91.7% (active).

Take `Oc1[nH]c2ccccc2c1N=NC(=S)N1CCCCCC1`: the growth inhibition in experiment [1] (setting [7]) is 6%; in experiment [1] (setting [8]), 98% (active); in experiment [1] (at 50.0 µM) it was 54.5%; in experiment [2] (setting [7]), -5%; in experiment [2] (setting [8]) it was 97% (active); in experiment [2] (at 50.0 µM) it was 72.2% (active). The growth inhibition in experiment [3] (setting [7]) is -13%; in experiment [3] (setting [8]), 98% (active); in experiment [3] (at 50.0 µM), 83.2% (active); in experiment [4] (setting [7]) it was -17%; in experiment [4] (setting [8]), 98% (active); in experiment [4] (at 50.0 µM), 78.5% (active). Also, the growth inhibition is -28% in experiment [5] (setting [7]); 99% (active) in experiment [5] (setting [8]); 87.1% (active) in experiment [5] (at 50.0 µM); -8% in experiment [6] (setting [7]); 98% (active) in experiment [6] (setting [8]); 79.8% (active) in experiment [6] (at 50.0 µM).

With `CCCCCCCNC1CCCc2cc(OC)ccc21` (configuration not stated), the growth inhibition in experiment [1] (setting [7]) is 40%; in experiment [1] (setting [8]), 56%; in experiment [1] (at 50.0 µM) it was 85.5% (active); in experiment [2] (setting [7]) it was 22%; in experiment [2] (setting [8]) it was 31%; in experiment [2] (at 50.0 µM) it was 70.5% (active). The growth inhibition in experiment [3] (setting [7]) is 28%; in experiment [3] (setting [8]), 64%; in experiment [3] (at 50.0 µM), 84.2% (active); in experiment [4] (setting [7]), 28%; in experiment [4] (setting [8]), 54%; in experiment [4] (at 50.0 µM), 72.5% (active). The growth inhibition is 21% in experiment [5] (setting [7]); 35% in experiment [5] (setting [8]); 69.8% in experiment [5] (at 50.0 µM); 20% in experiment [6] (setting [7]); 60% in experiment [6] (setting [8]); 71.2% (active) in experiment [6] (at 50.0 µM).

For `COC(=O)c1cccc2c1C(=O)c1ccccc1-2`, the growth inhibition in experiment [1] (setting [7]) is -7%; in experiment [1] (setting [8]), 37%; in experiment [1] (at 50.0 µM) it was 22.7%; in experiment [2] (setting [7]), -37%; in experiment [2] (setting [8]), -14%; in experiment [2] (at 50.0 µM), -9.6%. In addition, the growth inhibition is -8% in experiment [3] (setting [7]); -11% in experiment [3] (setting [8]); -5.9% in experiment [3] (at 50.0 µM); -3% in experiment [4] (setting [7]); -19% in experiment [4] (setting [8]); 71.2% (active) in experiment [4] (at 50.0 µM). Besides, the growth inhibition was -23% in experiment [5] (setting [7]); -54% in experiment [5] (setting [8]); -10.7% in experiment [5] (at 50.0 µM); -2% in experiment [6] (setting [7]); -6% in experiment [6] (setting [8]); 1.55% in experiment [6] (at 50.0 µM).

For the compound `O=C1c2cc([N+](=O)[O-])cc3cc([N+](=O)[O-])cc(c23)C(=O)N1CCNCCN1C(=O)c2cc([N+](=O)[O-])cc3cc([N+](=O)[O-])cc(c23)C1=O`, the growth inhibition in experiment [1] (setting [7]) is 86% (active); in experiment [1] (setting [8]) it was 92% (active); in experiment [1] (at 50.0 µM), 81.2% (active); in experiment [2] (setting [7]), 42%; in experiment [2] (setting [8]), 89% (active); in experiment [2] (at 50.0 µM), 89.2% (active). Also, the growth inhibition is 64% in experiment [3] (setting [7]); 94% (active) in experiment [3] (setting [8]); 42.4% in experiment [3] (at 50.0 µM); 62% in experiment [4] (setting [7]); 90% (active) in experiment [4] (setting [8]); 70.3% (active) in experiment [4] (at 50.0 µM). For the same compound, the growth inhibition in experiment [5] (setting [7]) was 61%; in experiment [5] (setting [8]), 92% (active); in experiment [5] (at 50.0 µM), 92.3% (active); in experiment [6] (setting [7]), 56%; in experiment [6] (setting [8]), 92% (active); in experiment [6] (at 50.0 µM) it was 76.3% (active).
